Results published in the supplement of paper PMC10849652.
Targets with a hit are over-represented here; the source holds about 7,900 in all. About 0.6% of all pairs of compound and target were hits.

Key:
Experiment in all cases: log2 fold change, soluble protein after heating vs DMSO (PISA); higher = thermal stabilisation; K562 cells, 10 uM, 30 min; active = over 0.2 and 3.5 SD of the protein, either way, in both replicates (recomputed)
filanesib = compound: CON(C)C(=O)N1N=C(c2cc(F)ccc2F)S[C@@]1(CCCN)c1ccccc1 [filanesib]
How it was run: (§1)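 K562 cells at 2×10^6 cells/mL were exposed to 10 μM compound for 30 min, then aliquots were heated for 3 min across 48°C-58°C, pooled, and extracted in PBS containing 0.5% NP-40 at 4°C. The supernatant after 21,000xg for 90 min was taken as soluble protein and measured by TMTpro 16plex LC-MS/MS with channel sums equalised. Thermal stability is reported relative to control samples, with values from duplicates. Fold changes are given on a log2 scale.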

zotarolimus = compound: CO[C@H]1C[C@@H]2CC[C@@H](C)[C@@](O)(O2)C(=O)C(=O)N2CCCC[C@H]2C(=O)O[C@H]([C@H](C)C[C@@H]2CC[C@H](n3cnnn3)[C@H](OC)C2)CC(=O)[C@H](C)/C=C(\C)[C@@H](O)[C@@H](OC)C(=O)[C@H](C)C[C@H](C)/C=C/C=C/C=C/1C [zotarolimus]
How it was run: as §1

idasanutlin = compound: COc1cc(C(=O)O)ccc1NC(=O)[C@@H]1N[C@@H](CC(C)(C)C)[C@](C#N)(c2ccc(Cl)cc2F)[C@H]1c1cccc(Cl)c1F [idasanutlin]
How it was run: as §1

alisertib = compound: COc1cc(Nc2ncc3c(n2)-c2ccc(Cl)cc2C(c2c(F)cccc2OC)=NC3)ccc1C(=O)O [alisertib]
How it was run: as §1

[1] = compound: COc1cc2nc(-c3cc(F)ccc3O)nc(N[C@@H]3CNC[C@H]3C(C)(C)O)c2cc1OC
How it was run: as §1

gefitinib = compound: COc1cc2ncnc(Nc3ccc(F)c(Cl)c3)c2cc1OCCCN1CCOCC1 [gefitinib]
How it was run: as §1

[2] = compound: COc1cccc2cc(-c3nc([C@H]4CC[C@H](C(=O)O)CC4)n4ncnc(N)c34)[nH]c12
How it was run: as §1

lapatinib = compound: CS(=O)(=O)CCNCc1ccc(-c2ccc3ncnc(Nc4ccc(OCc5cccc(F)c5)c(Cl)c4)c3c2)o1 [lapatinib]
How it was run: as §1

pictilisib = compound: CS(=O)(=O)N1CCN(Cc2cc3nc(-c4cccc5[nH]ncc45)nc(N4CCOCC4)c3s2)CC1 [pictilisib]
How it was run: as §1

[3] = compound: COC1=CC=C(C=C1)CN2C=CC3=C2C=C(C=C3)C(=O)NO
How it was run: as §1

Measured: log2 fold change

ALDH9A1 (UniProt P49189)
inactive: filanesib -0.149 | zotarolimus -0.164 | idasanutlin -0.073 | alisertib -0.091 | [1] 0.038 | gefitinib 0.039 | [2] 0.081 | lapatinib -0.037 | pictilisib -0.124

ARL4A (UniProt P40617)
inactive: idasanutlin 0.056 | alisertib 0.042 | [2] 0.094

AZI2 (UniProt Q9H6S1)
inactive: filanesib 0.006 | gefitinib 0.227

ACTBL2 (UniProt Q562R1)
Chain of UniProt Q562R1 (Q562R1 whole entry, looked up): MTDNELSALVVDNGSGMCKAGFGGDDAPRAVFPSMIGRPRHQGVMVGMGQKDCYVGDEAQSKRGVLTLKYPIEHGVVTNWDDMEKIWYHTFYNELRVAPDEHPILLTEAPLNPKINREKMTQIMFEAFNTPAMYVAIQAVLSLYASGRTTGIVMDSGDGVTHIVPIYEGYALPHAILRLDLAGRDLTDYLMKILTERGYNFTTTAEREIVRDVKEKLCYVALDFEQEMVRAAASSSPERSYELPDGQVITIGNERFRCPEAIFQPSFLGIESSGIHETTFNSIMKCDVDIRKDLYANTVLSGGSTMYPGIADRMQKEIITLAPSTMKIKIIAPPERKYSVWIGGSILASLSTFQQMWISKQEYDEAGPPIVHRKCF
inactive: filanesib 0.171 | idasanutlin 0.533 | alisertib 0.521 | [1] -0.085 | gefitinib 0.348 | [2] -0.105 | lapatinib -0.079 | pictilisib -0.541

ARHGAP4 isoform 2 (UniProt P98171)
inactive: filanesib 0.027 | zotarolimus -0.012 | idasanutlin 0.104 | alisertib 0.166 | [1] 0.067 | gefitinib -0.211 | [2] 0.028 | lapatinib 0.051

ATF1 (UniProt P18846)
Chain of UniProt P18846 (P18846 whole entry, looked up): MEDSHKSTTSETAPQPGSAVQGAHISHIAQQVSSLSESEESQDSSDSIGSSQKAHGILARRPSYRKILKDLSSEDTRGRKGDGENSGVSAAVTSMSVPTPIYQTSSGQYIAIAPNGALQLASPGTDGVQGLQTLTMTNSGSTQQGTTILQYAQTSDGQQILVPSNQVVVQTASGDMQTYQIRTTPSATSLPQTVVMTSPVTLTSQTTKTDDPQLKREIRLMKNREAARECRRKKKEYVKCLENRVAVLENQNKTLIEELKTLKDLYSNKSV
active: zotarolimus -0.51
inactive: filanesib 0.097 | idasanutlin -0.082 | alisertib -0.101 | [1] -0.071 | gefitinib 0.052 | [2] 0.006 | lapatinib -0.011 | pictilisib -0.039

ASS1 (UniProt P00966)
inactive: filanesib -0.101 | zotarolimus 0.012 | idasanutlin -0.085 | alisertib 0.254 | [1] 0.047 | gefitinib -0.005 | [2] 0.056 | lapatinib -0.012 | pictilisib 0.018

ARMC8 isoform 6 (UniProt Q8IUR7)
inactive: idasanutlin 0.072 | gefitinib 0.072

AARSD1 (UniProt Q9BTE6)
Chain of UniProt Q9BTE6 (Q9BTE6 whole entry, looked up): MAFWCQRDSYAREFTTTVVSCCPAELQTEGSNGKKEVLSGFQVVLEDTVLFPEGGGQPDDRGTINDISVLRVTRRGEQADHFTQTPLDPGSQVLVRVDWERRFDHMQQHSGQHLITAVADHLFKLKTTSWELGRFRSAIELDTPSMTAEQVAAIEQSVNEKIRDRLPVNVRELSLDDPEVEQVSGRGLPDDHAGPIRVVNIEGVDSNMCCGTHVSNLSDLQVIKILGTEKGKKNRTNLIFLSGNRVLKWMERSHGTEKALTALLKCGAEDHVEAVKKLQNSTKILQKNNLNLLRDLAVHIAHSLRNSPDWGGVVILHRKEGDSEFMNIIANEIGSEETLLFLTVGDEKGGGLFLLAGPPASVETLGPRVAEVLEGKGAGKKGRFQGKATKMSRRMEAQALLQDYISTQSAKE
inactive: [3] -0.659 | zotarolimus 0.055 | idasanutlin -0.071 | alisertib 0.08 | [1] 0.036 | gefitinib 0.157 | [2] -0.016 | lapatinib 0.069

ALG14 (UniProt Q96F25)
Chain of UniProt Q96F25 (Q96F25 whole entry, looked up): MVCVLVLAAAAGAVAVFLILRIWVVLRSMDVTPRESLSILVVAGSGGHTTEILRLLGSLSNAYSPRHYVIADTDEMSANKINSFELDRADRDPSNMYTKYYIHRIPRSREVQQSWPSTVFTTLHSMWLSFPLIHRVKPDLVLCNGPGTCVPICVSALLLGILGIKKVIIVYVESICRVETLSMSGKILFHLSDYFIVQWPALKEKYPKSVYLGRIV
inactive: [3] -0.2 | zotarolimus -0.109 | idasanutlin -0.091 | alisertib 0.112 | [1] -0.19 | gefitinib 0.074 | [2] 0.077 | lapatinib 0.168 | pictilisib -0.467

ACVR1 (UniProt Q04771)
Chain of UniProt Q04771 (Q04771 whole entry, looked up): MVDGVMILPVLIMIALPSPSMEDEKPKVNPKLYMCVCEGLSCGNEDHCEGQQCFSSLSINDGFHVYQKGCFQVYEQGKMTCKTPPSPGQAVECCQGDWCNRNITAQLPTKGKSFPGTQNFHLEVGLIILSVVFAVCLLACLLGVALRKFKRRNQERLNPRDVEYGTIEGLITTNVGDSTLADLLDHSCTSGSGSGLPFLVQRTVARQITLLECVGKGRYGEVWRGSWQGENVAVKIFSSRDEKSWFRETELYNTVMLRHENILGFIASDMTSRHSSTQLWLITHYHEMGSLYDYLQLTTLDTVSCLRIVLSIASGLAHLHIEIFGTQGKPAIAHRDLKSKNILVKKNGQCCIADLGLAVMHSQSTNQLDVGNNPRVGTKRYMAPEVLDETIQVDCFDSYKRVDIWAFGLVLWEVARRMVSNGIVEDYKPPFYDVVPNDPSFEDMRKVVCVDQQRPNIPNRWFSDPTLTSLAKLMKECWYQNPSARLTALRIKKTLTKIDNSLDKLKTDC
inactive: filanesib -0.022 | zotarolimus -0.371 | idasanutlin -0.156 | alisertib -0.096 | [1] 0.133 | [2] -0.13 | lapatinib -0.004 | pictilisib 0.248

AIF1 (UniProt P55008)
Chain of UniProt P55008 (P55008 whole entry, looked up): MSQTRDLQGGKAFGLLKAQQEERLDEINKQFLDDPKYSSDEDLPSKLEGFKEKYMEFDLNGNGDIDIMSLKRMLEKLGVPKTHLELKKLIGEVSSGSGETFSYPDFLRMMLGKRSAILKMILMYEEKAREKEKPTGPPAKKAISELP
inactive: filanesib 0.038 | idasanutlin 0.052 | [1] 0.083 | lapatinib 0.053

BTBD6 (UniProt Q96KE9)
Chain of UniProt Q96KE9 (Q96KE9 whole entry, looked up): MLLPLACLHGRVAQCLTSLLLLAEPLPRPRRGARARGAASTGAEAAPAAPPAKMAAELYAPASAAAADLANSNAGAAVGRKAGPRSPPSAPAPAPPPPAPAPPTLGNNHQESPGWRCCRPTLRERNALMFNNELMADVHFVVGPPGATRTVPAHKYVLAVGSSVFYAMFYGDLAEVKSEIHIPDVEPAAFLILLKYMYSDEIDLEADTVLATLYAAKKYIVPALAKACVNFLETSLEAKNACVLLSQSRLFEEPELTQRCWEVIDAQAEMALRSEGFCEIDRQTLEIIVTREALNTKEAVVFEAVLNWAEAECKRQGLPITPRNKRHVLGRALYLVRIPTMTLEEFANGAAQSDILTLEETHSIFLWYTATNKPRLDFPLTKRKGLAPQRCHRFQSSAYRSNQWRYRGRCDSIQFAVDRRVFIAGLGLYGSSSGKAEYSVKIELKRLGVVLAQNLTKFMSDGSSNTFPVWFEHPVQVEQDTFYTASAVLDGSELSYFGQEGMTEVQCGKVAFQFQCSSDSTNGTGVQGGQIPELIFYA
inactive: filanesib -0.019 | zotarolimus 0.062 | idasanutlin 0.053 | alisertib -0.058 | [1] 0.194 | gefitinib 0.03 | [2] -0.186 | lapatinib -0.072 | pictilisib 0.143

ADPRH (UniProt P54922)
inactive: [3] 0.098 | filanesib -0.088 | alisertib -0.099 | [1] 0.135 | gefitinib 0.013 | [2] -0.033 | lapatinib 0.05 | pictilisib -0.107

ACTR3B (UniProt Q9P1U1)
inactive: [1] 0.022 | gefitinib -0.213 | lapatinib -0.056 | pictilisib -0.021
active: [3] 0.407

ASB6 (UniProt Q9NWX5)
inactive: [3] 0.298 | filanesib 0.008 | idasanutlin -0.029 | alisertib -0.214 | [1] -0.083 | gefitinib -0.034 | [2] 0 | lapatinib -0.055 | pictilisib 0.157

BRAF, A0A2R8Y8E0
inactive: [3] -0.008 | idasanutlin 0.221 | alisertib -0.054 | gefitinib -0.027 | [2] -0.326

AUNIP isoform 2 (UniProt Q9H7T9)
inactive: filanesib 0.125 | zotarolimus -0.044 | idasanutlin 0.142 | [1] -0.229 | lapatinib 0.099

BSCL2 isoform 4 (UniProt Q96G97)
Chain of UniProt Q96G97 (Q96G97 whole entry, looked up): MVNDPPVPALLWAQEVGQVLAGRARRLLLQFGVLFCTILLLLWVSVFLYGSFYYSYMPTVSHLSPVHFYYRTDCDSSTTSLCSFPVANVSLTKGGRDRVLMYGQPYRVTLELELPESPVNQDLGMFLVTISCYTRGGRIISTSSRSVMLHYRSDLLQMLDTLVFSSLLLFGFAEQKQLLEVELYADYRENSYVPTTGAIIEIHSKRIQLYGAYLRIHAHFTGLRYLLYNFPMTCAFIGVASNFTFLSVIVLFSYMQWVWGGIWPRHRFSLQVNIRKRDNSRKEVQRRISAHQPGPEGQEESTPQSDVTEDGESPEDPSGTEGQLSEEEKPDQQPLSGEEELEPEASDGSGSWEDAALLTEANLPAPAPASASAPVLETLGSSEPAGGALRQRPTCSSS
inactive: zotarolimus 0.076 | idasanutlin -0.132 | alisertib -0.037 | [1] -0.248 | gefitinib 0.021 | [2] 0.069 | lapatinib 0.048 | pictilisib 0.126

ACSL6 isoform 1 (UniProt Q9UKU0)
inactive: filanesib -0.054 | alisertib -0.013 | gefitinib 0.103 | [2] 0.123 | pictilisib 0.051

AUH (UniProt Q13825)
inactive: [3] -0.107 | zotarolimus 0.009 | idasanutlin -0.074 | alisertib 0.175 | [1] -0.036 | [2] 0.034 | lapatinib 0.056 | pictilisib -0.071

BAIAP2 isoform 4 (UniProt Q9UQB8)
inactive: filanesib 0.302 | zotarolimus -0.184

ADD2 isoform 9 (UniProt P35612)
Chain of UniProt P35612 (P35612 whole entry, looked up): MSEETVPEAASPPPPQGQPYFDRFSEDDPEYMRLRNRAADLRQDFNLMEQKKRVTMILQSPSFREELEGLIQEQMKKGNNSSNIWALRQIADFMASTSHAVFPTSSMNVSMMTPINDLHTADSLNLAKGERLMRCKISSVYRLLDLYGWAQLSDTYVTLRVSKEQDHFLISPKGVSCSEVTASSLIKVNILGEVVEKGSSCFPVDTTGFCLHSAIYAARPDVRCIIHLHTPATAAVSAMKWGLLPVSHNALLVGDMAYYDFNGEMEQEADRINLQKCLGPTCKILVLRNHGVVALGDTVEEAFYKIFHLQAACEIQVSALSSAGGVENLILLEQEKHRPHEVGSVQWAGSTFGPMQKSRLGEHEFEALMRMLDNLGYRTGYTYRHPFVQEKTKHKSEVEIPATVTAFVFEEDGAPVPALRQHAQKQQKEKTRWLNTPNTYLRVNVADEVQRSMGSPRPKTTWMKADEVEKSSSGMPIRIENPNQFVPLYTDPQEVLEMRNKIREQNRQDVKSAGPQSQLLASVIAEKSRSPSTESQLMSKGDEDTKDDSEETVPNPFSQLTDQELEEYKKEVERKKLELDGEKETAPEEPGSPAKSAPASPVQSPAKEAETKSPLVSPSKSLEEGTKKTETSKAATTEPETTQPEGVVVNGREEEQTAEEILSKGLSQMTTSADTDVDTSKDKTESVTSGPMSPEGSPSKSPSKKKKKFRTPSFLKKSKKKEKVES
inactive: filanesib 0.043 | alisertib -0.072 | [1] -0.053 | [2] 0.282 | lapatinib 0.04

AMD1 (UniProt P17707)
Chain of UniProt P17707 (P17707 whole entry, looked up): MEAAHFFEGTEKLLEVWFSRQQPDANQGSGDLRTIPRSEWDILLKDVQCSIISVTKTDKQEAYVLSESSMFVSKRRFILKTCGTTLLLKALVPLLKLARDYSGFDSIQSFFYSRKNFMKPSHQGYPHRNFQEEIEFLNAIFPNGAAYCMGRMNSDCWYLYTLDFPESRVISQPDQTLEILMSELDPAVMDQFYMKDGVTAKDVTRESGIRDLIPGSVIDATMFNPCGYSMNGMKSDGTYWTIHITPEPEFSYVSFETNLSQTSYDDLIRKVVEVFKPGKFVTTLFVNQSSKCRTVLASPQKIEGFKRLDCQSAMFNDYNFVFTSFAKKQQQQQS
inactive: [3] -0.009 | filanesib -0.128 | idasanutlin -0.193 | alisertib -0.023 | [1] 0.024 | gefitinib 0.041 | [2] 0.058 | lapatinib -0.034 | pictilisib 0.043

ABHD11 (UniProt Q8NFV4)
Chain of UniProt Q8NFV4 (Q8NFV4 whole entry, looked up): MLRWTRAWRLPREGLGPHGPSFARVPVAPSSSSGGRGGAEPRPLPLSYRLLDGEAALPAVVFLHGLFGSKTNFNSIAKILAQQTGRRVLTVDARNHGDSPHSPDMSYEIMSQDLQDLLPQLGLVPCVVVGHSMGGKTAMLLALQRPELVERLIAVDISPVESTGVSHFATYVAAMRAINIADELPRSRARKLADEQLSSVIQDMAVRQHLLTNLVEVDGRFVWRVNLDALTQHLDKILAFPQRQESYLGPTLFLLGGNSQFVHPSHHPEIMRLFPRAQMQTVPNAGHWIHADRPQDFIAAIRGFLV
inactive: [3] -0.076 | zotarolimus 0.049 | idasanutlin -0.058 | alisertib -0.002 | [1] 0.061 | gefitinib -0.013 | [2] 0.076 | lapatinib -0.037 | pictilisib 0.024

BRD4 (UniProt O60885)
inactive: filanesib -0.068 | zotarolimus -0.253 | idasanutlin -0.001 | alisertib -0.064 | [1] 0.078 | gefitinib 0.152 | [2] -0.003 | lapatinib -0.039 | pictilisib 0.161

BRMS1 (UniProt Q9HCU9)
Chain of UniProt Q9HCU9 (Q9HCU9 whole entry, looked up): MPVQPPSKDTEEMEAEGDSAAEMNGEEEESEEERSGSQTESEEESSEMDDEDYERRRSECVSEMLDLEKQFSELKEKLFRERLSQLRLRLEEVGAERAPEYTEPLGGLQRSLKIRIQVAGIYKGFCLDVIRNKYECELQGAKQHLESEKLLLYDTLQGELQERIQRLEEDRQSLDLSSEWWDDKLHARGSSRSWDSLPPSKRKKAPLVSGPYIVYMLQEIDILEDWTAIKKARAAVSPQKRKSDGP
inactive: idasanutlin 0.066 | alisertib -0.074 | [2] 0.007 | pictilisib 0.042

AKNA (UniProt Q7Z591)
inactive: filanesib 0.04 | zotarolimus 0.01 | [1] 0.205 | lapatinib -0.059

ALDH2 isoform 2 (UniProt P05091)
inactive: filanesib 0.013 | idasanutlin 0 | [1] 0.166 | lapatinib -0.266 | pictilisib -0.035

ARRDC1 (UniProt Q8N5I2)
Chain of UniProt Q8N5I2 (Q8N5I2 whole entry, looked up): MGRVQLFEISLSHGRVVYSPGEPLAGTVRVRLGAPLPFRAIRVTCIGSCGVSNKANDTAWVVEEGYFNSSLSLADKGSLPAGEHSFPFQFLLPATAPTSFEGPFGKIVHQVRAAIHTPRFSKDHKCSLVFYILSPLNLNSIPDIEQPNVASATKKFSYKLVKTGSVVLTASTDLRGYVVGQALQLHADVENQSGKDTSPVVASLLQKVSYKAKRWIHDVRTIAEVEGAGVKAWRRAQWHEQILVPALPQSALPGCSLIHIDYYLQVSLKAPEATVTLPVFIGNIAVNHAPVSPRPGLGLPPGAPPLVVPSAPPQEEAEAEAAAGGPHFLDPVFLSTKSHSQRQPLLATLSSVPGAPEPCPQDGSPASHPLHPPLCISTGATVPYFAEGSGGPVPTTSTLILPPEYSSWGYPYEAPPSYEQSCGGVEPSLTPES
inactive: filanesib 0.013 | zotarolimus 0.182 | alisertib 0.152 | [1] -0.098 | gefitinib -0.009 | [2] 0 | lapatinib 0.01 | pictilisib -0.092

BAP18 isoform 3 (UniProt Q8IXM2)
inactive: alisertib -0.033 | [2] 0.12 | pictilisib -0.093
